Experimental data as given in PubChem BioAssay AID1347418 (Sanford-Burnham Center for Chemical Genomics, 2020).
Screen size: about 1,300 compounds; about 750 (58%) were called active. The list shows a part of the results.

Molecular target: Sulfhydryl oxidase 1 (Homo sapiens) (UniProt O00391)
Test: QSOX1 enzyme inhibitors, primary screen, biochemical, ROS-Glo H2O2 luminescence, HTS (AID 1347418)
Settings: recombinant QSOX1, ROS-Glo H2O2 luminescence, at 12.5 µM, hits give high values; active = any value above zero unless noted

Sulfhydryl oxidase 1 (Homo sapiens), sequence (O00391 whole entry, looked up): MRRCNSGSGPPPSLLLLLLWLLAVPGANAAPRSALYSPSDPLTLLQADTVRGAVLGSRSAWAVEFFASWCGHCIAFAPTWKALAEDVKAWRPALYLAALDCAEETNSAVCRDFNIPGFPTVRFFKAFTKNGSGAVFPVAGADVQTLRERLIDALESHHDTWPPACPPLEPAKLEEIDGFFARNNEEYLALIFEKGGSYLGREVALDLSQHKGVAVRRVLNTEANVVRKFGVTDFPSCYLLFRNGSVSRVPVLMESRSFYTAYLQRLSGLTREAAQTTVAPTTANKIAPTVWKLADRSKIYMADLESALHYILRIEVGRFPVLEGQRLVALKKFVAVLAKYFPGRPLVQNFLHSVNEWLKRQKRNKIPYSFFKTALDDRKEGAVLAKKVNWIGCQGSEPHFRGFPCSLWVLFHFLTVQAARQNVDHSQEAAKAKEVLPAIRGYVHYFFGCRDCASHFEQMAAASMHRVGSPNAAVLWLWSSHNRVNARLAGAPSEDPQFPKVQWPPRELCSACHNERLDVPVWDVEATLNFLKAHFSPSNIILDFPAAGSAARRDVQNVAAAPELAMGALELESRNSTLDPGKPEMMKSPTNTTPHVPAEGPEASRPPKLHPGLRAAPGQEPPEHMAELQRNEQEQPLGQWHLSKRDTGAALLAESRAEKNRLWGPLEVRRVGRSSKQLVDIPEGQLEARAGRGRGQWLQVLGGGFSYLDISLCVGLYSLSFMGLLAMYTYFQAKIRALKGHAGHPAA

SMILES	inhibition
Cc1cccc(C)c1NC1=NCCCS1	0.2% [setting not given] (active)
C=C(C)[C@H]1CN[C@H](C(=O)O)[C@H]1CC(=O)O	-6.1% (inactive)
CCN1C[C@@]2(COC)C3[C@@H](OC)C4[C@@H]1C3([C@@H]1C[C@@]3(O)[C@H](OC(=O)c5ccccc5)[C@@H]1[C@]4(OC(C)=O)[C@@H](O)[C@@H]3OC)[C@H](OC)C[C@H]2O	2.6% (active)
c1ccc2cc(CC3=NCCN3)ccc2c1	-1.3% [setting not given] (inactive)
COc1ccc(OC)c(C(O)C(C)N)c1 (centres undefined)	-1.4% [setting not given] (inactive)
CNCCc1c[nH]c2ccc(O)cc12	9.6% [setting not given] (active)
CCCN(CCC)CCc1ccc(O)c(O)c1	14.4% (active)
NC(C(=O)O)c1cc(=O)[nH]o1 (centres undefined)	-2.4% (inactive)
NCC(CP(=O)(O)O)c1ccc(Cl)cc1 (centres undefined)	0.1% (active)
CN1CCC(c2c[nH]c3ccc(O)cc23)CC1	26.8% (active)
COc1ccc2c(c1)c(CCN1CCOCC1)c(C)n2C(=O)c1cccc(Cl)c1Cl	1.4% (active)
COC(=O)[C@@H](N)CCCN=C(N)N[N+](=O)[O-]	2.4% (active)
CC12NC(Cc3ccccc31)c1ccccc12 (centres undefined)	1.2% [setting not given] (active)
C=CCN1C[C@@H](C)N([C@H](c2ccc(C(=O)N(CC)CC)cc2)c2cccc(OC)c2)C[C@@H]1C	-4.2% (inactive)
CN(C(=O)Cc1ccc(Cl)c(Cl)c1)C(CN1CCCC1)c1cccc(OCC(=O)O)c1 (centres undefined)	1.2% (active)
c1ccc(C2CC2)c(OCC2=NCCN2)c1	-2% (inactive)
OCc1cnc[nH]1	-0.7% (inactive)
NC(N)=NOCCC(N)C(=O)O (centres undefined)	-1% (inactive)
Cc1cccc(C)c1NC(=O)CN1CCCC1=O	3% [setting not given] (active)
O=C(N[C@H]1CN2CCC1CC2)c1ccc(Cl)cc1	0.7% (active)
CCCn1c(=O)c2[nH]c(C3CCCC3)nc2n(CCCOC(=O)c2ccc(S(=O)(=O)F)cc2)c1=O	-1.3% (inactive)
CNCCc1ccc(O)c(O)c1	7.7% (active)

SMILES	inhibition
NC1CCc2cc(O)c(O)cc2C1 (centres undefined)	12.7% (active)
NC(Cc1cc(O)c(O)cc1O)C(=O)O (centres undefined)	12% (active)
NC(=O)COc1c(F)cc(SCCNS(=O)(=O)c2ccccc2)cc1F	4% (active)
S=C(NC1CCCCC1)N1CCC(c2cnc[nH]2)CC1	-1.7% (inactive)
CCCN(CCC)C1CCc2cccc(O)c2C1 (centres undefined)	-7.7% (inactive)
CO[C@H]1CC=C2CCN3CCC4=C(CC(=O)OC4)[C@]23C1	0.6% (active)
COC[C@H]1OC(=O)c2coc3c2[C@@]1(C)C1=C(C3=O)C2CCC(=O)[C@@]2(C)C[C@H]1OC(C)=O (some centres undefined)	6% (active)
NCCc1ccc(O)cc1	-0.2% [setting not given] (inactive)
C[C@@H]1O[C@@H](O[C@H]2C[C@@H](O)[C@]3(CO)[C@H]4[C@H](O)C[C@]5(C)[C@@H](C6=CC(=O)OC6)CC[C@]5(O)[C@@H]4CC[C@]3(O)C2)[C@H](O)[C@H](O)[C@H]1O	1.8% [setting not given] (active)
CC[C@@H](CO)NC(=O)[C@@H]1C=C2c3cccc4[nH]cc(c34)C[C@H]2N(C)C1	6.3% [setting not given] (active)
COc1ccc(CNC(=O)/C=C/c2ccc3[nH]cc(CCN(C)C)c3c2)cc1	1.8% [setting not given] (active)
CCCN1CCc2cc(O)cc3c2[C@H]1Cc1ccc(O)c(O)c1-3	29.9% (active)
NC(CCCCCP(=O)(O)O)C(=O)O (centres undefined)	-4.6% (inactive)
O=[N+]([O-])c1cc(O)c(O)c([N+](=O)[O-])c1	13% (active)
Cc1c2ccncc2c(C)c2c1[nH]c1ccccc12	29% [setting not given] (active)
C/C(O)=C(\C#N)C(=O)Nc1cc(Br)ccc1Br	-1.3% (inactive)
Ic1ccccc1CNC1C2CCN(CC2)C1C(c1ccccc1)c1ccccc1 (centres undefined)	-6.2% (inactive)
Cc1ncsc1CCCl	4.8% (active)
CC(C)Oc1cccnc1N(C)C1CCN(Cc2ccccc2)CC1	8.9% (active)
NCC(O)c1ccc(O)cc1 (centres undefined)	6.8% [setting not given] (active)
C[C@]12CCC3C(CC[C@H]4C[C@H](O)CC[C@]34C)C1CC[C@@H]2C(=O)CO (some centres undefined)	-1.5% (inactive)
N=C(N)c1ccc(CS(=O)(=O)F)cc1	-0.1% (inactive)

SMILES	inhibition
CC1=NN=C(c2ccc(N)cc2)c2cc3c(cc2C1)OCO3	10.6% (active)
CCCCc1ccc(C(=O)O)nc1	-1.9% (inactive)
Cc1nccc2c1[nH]c1ccccc12	-2% [setting not given] (inactive)
C=CCN1CCC23c4c5ccc(O)c4O[C@H]2C(=O)CC[C@@]3(O)C1C5 (some centres undefined)	3.2% [setting not given] (active)
c1ccc(C2(c3ccccc3)CC2C2=NCCN2)cc1 (centres undefined)	-0.8% (inactive)
CCCN(CCC)[C@@H]1CCc2ccc(O)cc2C1	6.3% (active)
CCCN1CCC[C@@H]2Cc3[nH]ncc3C[C@H]21	-2.4% (inactive)
c1ccc2c(N3CCNCC3)cccc2c1	2.2% (active)
C[C@]12Cc3cn4c(nc3C=C1CCC1C2CC[C@@]2(C)[C@H]1CC[C@@]2(O)C#N)nc1ccccc14 (some centres undefined)	2.7% (active)
C[C@H](Cc1ccc2c(c1)OC(C(=O)O)(C(=O)O)O2)NC[C@H](O)c1cccc(Cl)c1	-1.8% (inactive)
CCCN(CCC)C1Cc2cc(OC)c(OC)cc2C1	-0.2% (inactive)
CC(NC(C)(C)C)C(=O)c1cccc(Cl)c1 (centres undefined)	0.7% [setting not given] (active)
CC(=O)NBr	-4.9% (inactive)
CCCCCCCCCCCCCC(=O)O[C@@H]1[C@@H](C)[C@@]2(O)[C@@H](C=C(CO)C[C@@]3(O)C(=O)C(C)=C[C@@H]23)C2C(C)(C)[C@@]21OC(C)=O (some centres undefined)	1.1% (active)
CCCN(CCC)C1CCc2ccc(O)cc2C1 (centres undefined)	3.7% (active)
CCN(CCCl)Cc1ccccc1Br	1.5% (active)
NC1CC1c1ccccc1 (centres undefined)	-0.7% (inactive)
CC[C@@H](C(N)=O)N1CCCC1=O	-2.6% [setting not given] (inactive)
CCS(=O)(=O)Nc1cccc(C(=C2CCCCC2)c2cnc[nH]2)c1	1.9% (active)
NNC(N)=O	2% (active)
